Most compounds without a hit are left out; they make up all but 3.5% or so of the library.
GPR151 ag – activators of human GPR151, primary screen, cell-based, PathHunter beta-arrestin, luminescence | AID 1508602, 2020 | G-protein coupled receptor 151 (Homo sapiens), Q8TDV0 | PathHunter beta-arrestin GPR151 cells | 650,000 tested, 1% active | activation, % at 11.2 µM; in the data active = activation above about 4.9%;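 also: 0% = median of compound wells and 100% = cells with positive control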
MITF inh – MITF inhibitors, primary screen, biochemical, AlphaScreen, human. AlphaScreen MITF homodimerization, bead proximity signal. inhibition, % at 2.6 µM. 650,000 tested, 0.91% active; in the data active = inhibition above about 50%;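 also: 0% = vehicle wells with protein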
Target sequence (O75030 whole entry, looked up): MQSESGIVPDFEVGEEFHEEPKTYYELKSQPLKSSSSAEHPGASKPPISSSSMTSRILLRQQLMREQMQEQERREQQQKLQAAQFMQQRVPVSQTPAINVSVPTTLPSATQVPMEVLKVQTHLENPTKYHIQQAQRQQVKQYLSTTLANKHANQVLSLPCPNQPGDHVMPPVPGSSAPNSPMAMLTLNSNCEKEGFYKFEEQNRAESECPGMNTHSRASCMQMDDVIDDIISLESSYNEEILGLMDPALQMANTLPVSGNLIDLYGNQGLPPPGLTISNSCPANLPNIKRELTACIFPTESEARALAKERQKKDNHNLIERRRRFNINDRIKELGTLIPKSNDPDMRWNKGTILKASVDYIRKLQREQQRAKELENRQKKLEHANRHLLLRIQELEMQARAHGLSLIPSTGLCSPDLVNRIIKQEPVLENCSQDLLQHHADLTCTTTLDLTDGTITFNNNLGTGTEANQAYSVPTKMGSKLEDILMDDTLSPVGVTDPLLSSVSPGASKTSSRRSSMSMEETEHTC
TEAD-YAP inh – TEAD-YAP interaction inhibition, primary screen, TEAD-YAP interaction inhibitor project, luminescence, HEK-TIYL cells | TEAD-Gal4/YAP UAS-luciferase luminescence | inhibition, % at 9.12 µM | 640,000 tested, 1.4% active | AID 1259422, 2018; in the data active = inhibition above about 32%;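 also: 0% = median of test compound wells and 100% = reference inhibitor wells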
FBW7 act – FBW7 E3 ligase activators, primary screen, biochemical, AlphaScreen, human; F-box/WD repeat-containing protein 7 (Homo sapiens), Q969H0; AlphaScreen FBW7–phospho-cyclin E peptide binding, activator screen; normalized activity (activation), % at 26.1 µM; 650,000 tested, 0.13% active; AID 1259310, 2017; in the data active = normalized activity above about 1.9%;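 also: purified mutant Fbw7 with reduced substrate affinity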
* hit, by the source's call; ! = a repeat was not active.

SMILES	GPR151 ag	MITF inh	TEAD-YAP inh	FBW7 act
Cn1cc(-c2ccc3cnc(Nc4ccc(-c5ccc(N6CCOCC6)nc5)cc4)nc3c2Cl)cn1	0	2	18	0
Cn1c(=O)[nH]c(=O)c2c1nc(N1CCOCC1)n2Cc1ccccc1Cl	-2	1	-14	0
CN(C)CP(=O)(O)CCc1ccccc1	-1	1	8	5.1*
COc1ccc(-c2cnc3ccc(NC4CCC(O)CC4)nn23)cn1 (configuration not stated)	2	-13	36*	0
CCN(CC)CCCNC(=O)c1cc2nc(-c3ccc([N+](=O)[O-])cc3)cc(C(F)(F)F)n2n1	-1	-8	2	0
Cc1c(C)n(Cc2ccccc2)c2ccc(C(=O)N3CCN(Cc4ccccc4)CC3)cc12	2	1	-4	0
CC1=C(C(=O)OCCc2ccccc2)C(c2ccc(Cl)cc2Cl)C2=C(CC(C)(C)CC2=O)N1 (configuration not stated)	2	19	-1	2.1*
Cc1cc(NC(=O)c2ccc(N3CCCCS3(=O)=O)cc2)ccc1Br	0	20	10	0
OCCC1CN(Cc2ccccc2C(F)(F)F)CCN1C1CCCC1 (configuration not stated)	2	0	2	0
CC(C)(C)NC(=O)COc1ccccc1[N+](=O)[O-]	1	-2	3	0
NC(=O)c1ccc2c(c1)CC(c1nc3ccc(-c4ccnc(N)n4)cc3[nH]1)CO2 (configuration not stated)	0	31	1	1
C=CCNCCCOc1ccc(Br)cc1Cl	-3	15	-18	0
Oc1ccc(C2=Nn3c(nnc3-c3ccccc3Br)SC2)cc1O	1	25	52*	0
CN(C)c1nc(Nc2ccc(F)cc2)c2cnn(C)c2n1	2	2	-3	0
CCOc1cccc(OCCOc2ccc([N+](=O)[O-])cc2)c1	0	-6	5	0
O=C1CCCN1CCn1cnc2c(NCCc3ccc(O)cc3)nc(N3CCN(c4ccccn4)CC3)nc21	0	5	36*	0
Cc1cc(C)n(-c2nc(OCC(F)(F)F)nc(N3CCN(C45CC6CC(CC(C6)C4)C5)CC3)n2)n1	0	-10	0	0
Clc1ccccc1COc1ccc(Br)cc1CNn1cnnc1	0	-10	-5	0
COc1ccc(-c2nnc(SCC(=O)c3ccc[nH]3)o2)cc1	-4	-5	39*	0
COc1ccc(C(=O)NCCSc2c[nH]c3ccccc23)c(OC)c1	0	-4	-14	0
NC(=O)c1ccccc1Nc1ccnc(Nc2ccc(N3CCNCC3)cc2)c1	0	8	4	-1
C(=N\n1cnnc1)/c1cccc(OCc2cccc3ccccc23)c1	-1	17	50*	0
c1ccc(Nc2nc(Nc3ccc4ncccc4c3)nc3c2ncn3-c2ccccc2)cc1	-2	7	42*	1
COCCNC(=O)/C(C#N)=C/c1cc(C)n(-c2sc(C)c(C)c2C#N)c1C	0	-2	51*	0
COc1cccc(CN2CCC(C(=O)NC3CCCC3)CC2)c1	2	28	9	0
SMILES	GPR151 ag	MITF inh	TEAD-YAP inh	FBW7 act
COc1ccc(OCc2n(CC(=O)OC3CC(C)CCC3C(C)C)c3ccccc3[n+]2C)cc1 (configuration not stated)	1	8	41*	0
CN1C(=O)S/C(=C\C=C\c2ccco2)C1=O	1	44	-20	0
CC(=O)C1=C(c2ccccc2)S/C(=C2/C(=S)C(C)(C)Nc3ccc(C)cc32)S1	0	57*	7	0
Cc1ccc(N2CCN(S(=O)(=O)N3CCOCC3)CC2)c(C)c1	1	-11	-6	0
Cc1cccc(OCC(=O)Nc2ccc(F)c([N+](=O)[O-])c2)c1	0	1	32*	0
O=C1CN(C(=O)COC(=O)C(c2ccccc2)c2ccccc2)c2ccccc2N1	-1	0	2	0
Cc1ccc(NC(=O)CC2Nc3ccccc3N(CC(=O)Nc3ccccc3F)C2=O)cc1 (configuration not stated)	-2	20	-8	1
CC1(C)CC2CC(C)(CN2c2ccc(C(=O)O)cc2[N+](=O)[O-])C1 (configuration not stated)	-1	6	35*	0
CC[C@]1(O)C[C@H]2CN(CCc3c([nH]c4ccccc34)[C@H](C)[C@H]2c2cc3c(cc2OC)N(C=O)[C@H]2[C@@](O)(C(=O)OC)[C@H](C)[C@]4(CC)C=CCN5CC[C@]32[C@@H]54)C1	2	4	56*	0
CN(C)c1ccc(/C=C2\NC(=S)NC2=O)cc1[N+](=O)[O-]	1	71*!	-16	0
COc1ccc(N(/C=C2\Sc3ccccc3C2=O)C(=O)c2cccc(Cl)c2)cc1	-9	11	51*	0
COc1cc(NC(=O)c2ccc3nc(-c4c(C)nn(C)c4C)sc3c2)cc(OC)c1OC	-1	3	35*	0
CC1Cc2cc(-c3csc(NC(=O)Cc4cccs4)n3)ccc2N1S(C)(=O)=O (configuration not stated)	-1	-2	57*	0
COc1ccc(/C(C)=N/NC(=O)C(O)c2ccccc2)cc1[N+](=O)[O-] (configuration not stated)	2	0	11	0
Cc1csc(NC(=O)c2sc3nc4c(c(C(F)(F)F)c3c2N)CCCC4)n1	1	12	65*	0
CC(C)n1cnc2c(NCc3nc4ccccc4[nH]3)nc(-c3ccc(N4CCOCC4)nc3)nc21	-1	-1	70*	0
Cc1cccc(-n2ncc3c(N4CCCCCC4)ncnc32)c1	-5	-4	74*	0
Oc1ccc(C=Nc2cccc3cnccc23)c(O)c1O	2	61*	8	-1
CCOC(=O)CS(=O)(=O)c1ccc(C(=O)N2CCN(Cc3ccccc3)CC2)cc1[N+](=O)[O-]	2	7	-43	0
COc1ccc(N2C(N)=C(C#N)C(c3ccccc3)C3=C2CCCC3=O)cc1 (configuration not stated)	0	4	44*	0
CC(=O)c1c(C)[nH]c(C(=O)OCc2csc(-c3ccccc3)n2)c1C	0	4	32*	0
CCn1c(SCC(=O)Nc2cccc(C(=O)O)c2)nnc1-c1cccc(C)c1	0	7	1	1
Cc1[nH]c2ccccc2c1C(Nc1nccs1)c1ccc(F)cc1 (configuration not stated)	0	4	-28	0
CCOc1ccc(N(CCC#N)S(=O)(=O)c2ccc(Cl)cc2)cc1	0	11	2	0
O=C1OC(Nc2nc3ccccc3s2)c2ccccc21 (configuration not stated)	-1	10	-4	2.0*
SMILES	GPR151 ag	MITF inh	TEAD-YAP inh	FBW7 act
COc1cc(COc2cccc3ccc(N4CCN(C(=O)c5ccco5)CC4)nc23)cc(OC)c1	0	-1	35*	0
COC(=O)C1=CN(C(C)C)C=C(C(=O)OC)C1c1cccc(OC)c1	1	8	6	1
CC1(C)CC(N2CCCCC2)=CC(=[N+]2CCCCC2)C1	2	5	75*	0
O=C(NCCN1CCOCC1)c1cnc(NCc2ccc3c(c2)OCO3)s1	0	12	3	0
COc1ccc(OC)c(C2C3=C(COC3=O)Nc3cc4c(cc32)OCO4)c1 (configuration not stated)	-1	-7	55*	1
COc1ccc(CN2CCN(Cc3cccc(C)c3)CC2)c(OC)c1OC	1	33	2	0
CCOC(=O)C(N)CSC1CC(=O)N(c2ccc(OC)cc2)C1=O (configuration not stated)	0	3	-9	0
COc1ccc(Nc2ccnc3c(-c4cccc(O)c4)cnn23)cn1	-2	13	25	0
